Usually AC50 stands for the midpoint of the concentration-response curve, whichever way the signal moves.

Data on 4 compounds can be found in PubChem BioAssay (EPA / NIEHS).

Assay [1] deals with Bile acid receptor (Homo sapiens) (UniProt Q96RI1). Briefly: ATG_IR1_CIS: Attagene CIS-FACTORIAL HepG2 Assay for human Nuclear Receptor Subfamily 1 Group H Member 4 (NR1H4), IR1 submotif (AID 2282946). As to conditions: IR1 reporter transcription, actives raise or lower the signal. In short, it runs like this:
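Fluorescence of capillary-separated, HpaI-digested RT-PCR reporter products gave IR1-element mRNA induction in HepG2 cells 24 h after dosing. Endogenous transcription factors drove the cis-regulated reporters; activity was fitted bidirectionally against DMSO.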

A short description of assay [2]: ATG_ISRE_CIS: Attagene CIS-FACTORIAL HepG2 Assay for human Interferon Regulatory Factor 1 (IRF1) binding to an Interferon-Stimulated Response Element (ISRE) (AID 2282948). As to conditions: HepG2 ISRE cis-reporter (Attagene), mRNA transcription readout; actives raise or lower the signal. In short, it runs like this:
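Uses HepG2 liver cells transfected with cis-regulated reporters and measures mRNA 24 h post-dosing through RT-PCR, primer-extension labelling and capillary electrophoresis, with DMSO as negative control.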

Assay [3] in a line: ATG_M_32_CIS: Attagene CIS-FACTORIAL HepG2 Assay for M32 Transcription Factor (Internal Marker) (AID 2282949).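 Note: background control marker of the multiplexed CIS panel rather than a real target.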 As to conditions: HepG2 Attagene cis-factorial M32 reporter, mRNA; actives raise or lower the signal. An outline of the steps:
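Using DMSO as baseline, bidirectional curve fits were applied to reporter mRNA signals. These came from transiently transfected HepG2 cells exposed for 24 h, with RNA analysed by RT-PCR, FAM primer extension, HpaI digestion and CE.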

Assay [4] can be described thus: ATG_M_06_CIS: Attagene CIS-FACTORIAL HepG2 Assay for M06 Transcription Factor (Internal Marker) (AID 2282950). As to conditions: HepG2 Attagene CIS-FACTORIAL M06 internal marker reporter; actives raise or lower the signal. In short, it runs like this:
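Read-out is fluorescence of labelled reporter cDNA fragments resolved by capillary electrophoresis after RT-PCR. Cells: HepG2 carrying transfected cis-promoter reporter units, treated 24 h. Gain or loss of signal fitted relative to DMSO.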

Assay [5] has as its target Hypoxia-inducible factor 1-alpha (Homo sapiens) (UniProt Q16665). The assay can be described thus: ATG_HIF1a_CIS: Attagene CIS-FACTORIAL HepG2 Assay for human Hypoxia Inducible Factor 1 (HIF1A) (AID 2282951). As to conditions: HepG2 Attagene cis-factorial HIF1a reporter transcription; actives raise or lower the signal. In short, it runs like this: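 Dosed 24 h, transfected HepG2 cells yielded total RNA whose reporter transcripts were RT-PCR-amplified and sized by capillary electrophoresis using fluorescent labelling; DMSO defined baseline, with gain and loss of signal both fitted.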

The target in assay [6] is Hepatocyte nuclear factor 6 (Homo sapiens) (UniProt Q9UBC0). Briefly: ATG_HNF6_CIS: Attagene CIS-FACTORIAL HepG2 Assay for human Hepatocyte Nuclear Factor 6 (HNF6) (AID 2282952). Conditions: HepG2 Attagene cis-factorial HNF6 reporter transcription; actives raise or lower the signal. An outline of the steps:
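Endogenous transcription factor activity in human HepG2 liver cells was captured through cis-regulated reporter constructs. After 24 h treatment, reporter mRNA was measured by RT-PCR with capillary electrophoresis, and activity was fitted in both directions relative to DMSO.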

In assay [7] the target is Heat shock factor protein 1 (Homo sapiens) (UniProt Q00613). The assay can be described thus: ATG_HSE_CIS: Attagene CIS-FACTORIAL HepG2 Assay for human Heat Shock Transcription Factor 1 (HSE) (AID 2282953). Conditions: HepG2 HSE cis-reporter, Attagene RNA transcription; actives raise or lower the signal. In short, it runs like this: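 HepG2, transient MRTU transfection, cis-promoter reporters (endogenous TF activity). 24 h compound. RNA → oligo(dT) RT → PCR → 6-FAM primer extension → HpaI cut → CE. Bidirectional fit vs DMSO.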

The nature of assay [8]: ATG_MRE_CIS: Attagene CIS-FACTORIAL HepG2 Assay for human Metal Responsive Element (MRE) (AID 2282954). Conditions: HepG2 MRE cis-reporter transcription, Attagene multiplex; actives raise or lower the signal. An outline of the steps: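 RT-PCR/capillary electrophoresis readout of reporter mRNA, 24 h post-dosing, in HepG2 cells transfected with multiplexed cis-regulated reporter constructs. Gain or loss of signal fitted bidirectionally against DMSO baseline.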

Assay [9] is described as follows: ATG_PBREM_CIS: Attagene CIS-FACTORIAL HepG2 Assay for human Phenobarbital-responsive Enhancer Module (PBREM) (AID 2282955). Conditions: HepG2 PBREM cis-reporter, Attagene multiplexed transcription; actives raise or lower the signal. In short, it runs like this: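 Transfected liver-derived HepG2 cells exposed 24 h; PBREM reporter transcript quantified via RT-PCR and capillary electrophoresis, with activity in either direction referenced to DMSO.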

The target of assay [10] is Paired box protein Pax-6 (Homo sapiens) (UniProt P26367). Briefly: ATG_Pax6_CIS: Attagene CIS-FACTORIAL HepG2 Assay for human Paired Box 6 (PAX6) (AID 2282956). Conditions: HepG2 CIS-FACTORIAL PAX6 reporter transcription, RNA readout; actives raise or lower the signal. In short, it runs like this: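 DMSO-referenced bidirectional fits of reporter mRNA fluorescence; HepG2 with transient cis-promoter MRTUs, 24 h post-dose, RT-PCR plus capillary electrophoresis detection.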

The nature of assay [11]: ATG_PXRE_CIS: Attagene CIS-FACTORIAL HepG2 Assay for human Pregnane X Receptor Element (PXRE) (AID 2282957). Conditions: HepG2 Attagene CIS-FACTORIAL PXRE reporter, mRNA; actives raise or lower the signal. In short, it runs like this: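 Endogenous transcription factor activity in HepG2 was gauged through induction of reporter mRNA driven by a cis-regulating promoter element, sampled 24 h post-treatment. Activity was fitted in both directions against DMSO negative control.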

A short description of assay [12]: ATG_PPRE_CIS: Attagene CIS-FACTORIAL HepG2 Assay for human Peroxisome Proliferator-activated Response Element (PPRE) (AID 2282958). As to conditions: HepG2 PPRE cis-element reporter, Attagene transcription factor profiling; actives raise or lower the signal. An outline of the steps:
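Measured endpoint: PPRE-controlled reporter mRNA, detected by RT-PCR and capillary electrophoresis fluorescence, from transiently transfected HepG2 cells 24 h after dosing. Curves fitted in both directions using DMSO baseline.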

Assay [13] can be described thus: ATG_RORE_CIS: Attagene CIS-FACTORIAL HepG2 Assay for human RAR-related Orphan Receptor Element (RORE) (AID 2282959). As to conditions: HepG2 Attagene cis-factorial RORE reporter, mRNA; actives raise or lower the signal. An outline of the steps:
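Transiently transfected HepG2 reporter cells were treated 24 h. Reporter transcripts were detected by RT-PCR and capillary electrophoresis, with bidirectional fitting against DMSO.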

The nature of assay [14]: ATG_Sox_CIS: Attagene CIS-FACTORIAL HepG2 Assay for human SRY-box transcription factor (SOX) (AID 2282960). Conditions: HepG2 Attagene cis-factorial SOX reporter, mRNA; actives raise or lower the signal. An outline of the steps:
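Gain- or loss-of-signal endpoint, fitted bidirectionally with DMSO as negative control. Based on reporter mRNA from transfected HepG2 cells harvested 24 h post-treatment and quantified via RT-PCR and capillary electrophoresis.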

For assay [15], the target named is Transcription factor Sp1 (Homo sapiens) (UniProt P08047). The assay can be described thus: ATG_Sp1_CIS: Attagene CIS-FACTORIAL HepG2 Assay for human Specificity Protein 1 (Sp1) (AID 2282961). Conditions: HepG2 Sp1 cis-reporter transcription, actives raise or lower the signal. An outline of the steps: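 Endpoint reflects endogenous Sp1 transcriptional activity, not an exogenous fusion protein: HepG2 cells with transfected cis-regulated reporters, 24 h dosing, RT-PCR/capillary electrophoresis mRNA read-out, DMSO-normalised bidirectional fit.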

Assay [16] in a line: ATG_SREBP_CIS: Attagene CIS-FACTORIAL HepG2 Assay for human Sterol Regulatory Element Binding (SREBP) (AID 2282962). Conditions: HepG2 Attagene cis-factorial SREBP reporter, mRNA; actives raise or lower the signal. An outline of the steps:
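In this cis-format assay, HepG2 liver cells express reporters controlled by promoter elements responsive to native transcription factors. Exposure lasts 24 h; reporter mRNA fluorescence from capillary electrophoresis gives the signal, fitted bidirectionally against DMSO.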

Assay [17] has as its target Signal transducer and activator of transcription 3 (Homo sapiens) (UniProt P40763). The assay can be described thus: ATG_STAT3_CIS: Attagene CIS-FACTORIAL HepG2 Assay for human Signal Transducer and Activator of Transcription 3 (STAT3) (AID 2282963). Conditions: HepG2, Attagene cis-factorial STAT3 reporter transcription; actives raise or lower the signal. In short, it runs like this:
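Readout: fluorescent reporter mRNA fragments resolved by capillary electrophoresis. Setup: HepG2 transfected with MRTUs reporting endogenous transcription-factor activity, dosed 24 h. Gain or loss of signal fitted bidirectionally against DMSO control.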

A short description of assay [18]: ATG_TA_CIS: Attagene CIS-FACTORIAL HepG2 Assay for human TA Basal Promoter (AID 2282964). As to conditions: HepG2 Attagene CIS-factorial TA basal promoter reporter; actives raise or lower the signal. In short, it runs like this:
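Read-out: fluorescent reporter-transcript fragments resolved by capillary electrophoresis after RT-PCR and HpaI digestion. Source: HepG2 cells carrying transiently transfected multi-reporter cis constructs, treated 24 h. Endpoint fitted bidirectionally relative to DMSO.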

A short description of assay [19]: ATG_TCF_b_cat_CIS: Attagene CIS-FACTORIAL HepG2 Assay for human T-Cell-Factor with beta-catenin (TCF/b-cat) (AID 2282965). Conditions: HepG2 TCF/beta-catenin cis-reporter transcription, actives raise or lower the signal. An outline of the steps: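 HepG2, transient MRTU transfection, cis-element-driven reporters (endogenous TFs). 24 h compound exposure. Readout: reporter mRNA by RT-PCR + 6-FAM primer extension, HpaI digest, capillary electrophoresis. Gain/loss fit vs DMSO baseline.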

The nature of assay [20]: ATG_GRE_CIS: Attagene CIS-FACTORIAL HepG2 Assay for human Glucocorticoid Response Elements (GRE) (AID 2282947). Conditions: HepG2 GRE cis-reporter, Attagene multiplex mRNA; actives raise or lower the signal. An outline of the steps:
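Read-out: fluorescent reporter-transcript fragments separated by capillary electrophoresis after RT-PCR. Transiently transfected HepG2 cells carrying cis-element-driven reporter units were dosed for 24 h; gain or loss of signal fitted against DMSO control.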

Active and inactive are the calls of the source. Rule for the calls: active = hit-call score of the fitted dose curve at least 0.9, where 1 is the maximum; inactive = score below 0.9.

Chain of Bile acid receptor (Homo sapiens) (Q96RI1 whole entry, looked up): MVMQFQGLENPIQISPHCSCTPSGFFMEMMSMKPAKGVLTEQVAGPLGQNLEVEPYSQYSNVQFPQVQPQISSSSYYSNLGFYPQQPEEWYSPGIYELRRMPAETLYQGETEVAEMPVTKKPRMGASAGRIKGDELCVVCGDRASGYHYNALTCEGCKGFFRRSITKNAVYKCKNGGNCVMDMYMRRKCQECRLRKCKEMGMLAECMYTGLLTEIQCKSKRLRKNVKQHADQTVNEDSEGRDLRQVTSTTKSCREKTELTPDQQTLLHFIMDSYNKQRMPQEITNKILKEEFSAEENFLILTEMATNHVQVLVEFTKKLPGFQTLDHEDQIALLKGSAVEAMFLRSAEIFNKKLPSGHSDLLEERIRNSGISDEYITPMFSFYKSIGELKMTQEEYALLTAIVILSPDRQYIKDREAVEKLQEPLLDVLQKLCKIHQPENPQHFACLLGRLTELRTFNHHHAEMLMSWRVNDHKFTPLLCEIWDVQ
Chain of Hypoxia-inducible factor 1-alpha (Homo sapiens) (Q16665 whole entry, looked up): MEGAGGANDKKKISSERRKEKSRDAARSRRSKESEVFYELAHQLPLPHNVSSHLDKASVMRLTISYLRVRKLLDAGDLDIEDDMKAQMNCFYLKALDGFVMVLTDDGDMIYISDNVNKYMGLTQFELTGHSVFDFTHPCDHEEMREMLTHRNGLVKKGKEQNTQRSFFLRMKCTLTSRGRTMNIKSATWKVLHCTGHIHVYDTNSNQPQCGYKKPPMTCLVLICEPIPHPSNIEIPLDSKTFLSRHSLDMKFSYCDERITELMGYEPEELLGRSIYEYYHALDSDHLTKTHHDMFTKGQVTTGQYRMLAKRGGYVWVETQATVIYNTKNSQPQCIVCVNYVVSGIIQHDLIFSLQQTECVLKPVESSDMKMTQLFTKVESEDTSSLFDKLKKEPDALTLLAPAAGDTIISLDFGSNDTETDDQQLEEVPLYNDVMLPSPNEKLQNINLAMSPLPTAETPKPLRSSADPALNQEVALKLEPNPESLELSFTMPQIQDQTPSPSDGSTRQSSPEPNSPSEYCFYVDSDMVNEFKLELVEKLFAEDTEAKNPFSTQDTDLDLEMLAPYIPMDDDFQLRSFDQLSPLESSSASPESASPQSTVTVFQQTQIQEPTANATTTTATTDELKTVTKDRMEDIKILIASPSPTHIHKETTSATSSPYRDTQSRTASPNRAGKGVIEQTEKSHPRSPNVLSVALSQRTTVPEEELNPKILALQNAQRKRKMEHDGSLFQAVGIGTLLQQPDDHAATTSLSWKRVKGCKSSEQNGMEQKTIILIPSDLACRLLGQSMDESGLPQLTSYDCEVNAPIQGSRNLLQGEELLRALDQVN
Chain of Paired box protein Pax-6 (Homo sapiens) (P26367 whole entry, looked up): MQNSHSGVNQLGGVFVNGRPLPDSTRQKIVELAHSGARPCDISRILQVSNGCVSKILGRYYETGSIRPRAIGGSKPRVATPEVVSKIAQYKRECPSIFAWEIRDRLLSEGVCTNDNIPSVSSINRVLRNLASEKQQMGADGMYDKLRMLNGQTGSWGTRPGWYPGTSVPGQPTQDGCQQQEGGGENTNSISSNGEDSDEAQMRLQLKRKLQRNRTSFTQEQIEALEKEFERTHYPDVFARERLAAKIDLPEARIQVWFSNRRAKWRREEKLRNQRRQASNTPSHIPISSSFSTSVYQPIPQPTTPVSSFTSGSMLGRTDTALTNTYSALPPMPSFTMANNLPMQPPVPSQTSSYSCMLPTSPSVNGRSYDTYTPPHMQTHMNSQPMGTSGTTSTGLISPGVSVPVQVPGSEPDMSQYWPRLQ
Chain of Heat shock factor protein 1 (Homo sapiens) (Q00613 whole entry, looked up): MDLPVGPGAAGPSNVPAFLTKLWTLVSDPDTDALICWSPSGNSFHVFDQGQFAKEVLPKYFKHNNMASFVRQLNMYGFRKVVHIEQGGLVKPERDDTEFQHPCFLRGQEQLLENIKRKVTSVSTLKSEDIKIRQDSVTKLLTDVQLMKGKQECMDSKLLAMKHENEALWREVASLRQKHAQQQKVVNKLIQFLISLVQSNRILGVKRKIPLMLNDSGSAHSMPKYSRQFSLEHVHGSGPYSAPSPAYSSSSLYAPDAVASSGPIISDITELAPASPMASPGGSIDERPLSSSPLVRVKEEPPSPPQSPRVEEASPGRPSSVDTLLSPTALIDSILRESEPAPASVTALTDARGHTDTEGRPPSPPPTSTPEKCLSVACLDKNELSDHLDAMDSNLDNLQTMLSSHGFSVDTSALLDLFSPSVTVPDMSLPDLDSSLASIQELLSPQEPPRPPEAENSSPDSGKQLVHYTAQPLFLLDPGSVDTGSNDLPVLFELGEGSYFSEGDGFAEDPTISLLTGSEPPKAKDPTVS
Chain of Hepatocyte nuclear factor 6 (Homo sapiens) (Q9UBC0 whole entry, looked up): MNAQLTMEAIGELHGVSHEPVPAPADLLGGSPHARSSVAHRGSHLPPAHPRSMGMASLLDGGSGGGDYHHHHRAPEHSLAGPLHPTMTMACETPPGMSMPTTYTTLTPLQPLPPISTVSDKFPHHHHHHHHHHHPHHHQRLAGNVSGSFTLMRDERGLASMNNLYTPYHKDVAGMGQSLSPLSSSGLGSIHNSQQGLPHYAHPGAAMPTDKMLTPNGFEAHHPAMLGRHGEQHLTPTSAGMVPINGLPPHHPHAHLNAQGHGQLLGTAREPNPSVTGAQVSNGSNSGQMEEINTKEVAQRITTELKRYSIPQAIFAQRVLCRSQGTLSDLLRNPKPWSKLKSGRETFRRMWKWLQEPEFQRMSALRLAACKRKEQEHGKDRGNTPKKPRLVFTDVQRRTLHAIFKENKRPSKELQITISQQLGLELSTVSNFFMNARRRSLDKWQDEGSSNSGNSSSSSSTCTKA
Chain of Transcription factor Sp1 (Homo sapiens) (P08047 whole entry, looked up, the tested form may be a part): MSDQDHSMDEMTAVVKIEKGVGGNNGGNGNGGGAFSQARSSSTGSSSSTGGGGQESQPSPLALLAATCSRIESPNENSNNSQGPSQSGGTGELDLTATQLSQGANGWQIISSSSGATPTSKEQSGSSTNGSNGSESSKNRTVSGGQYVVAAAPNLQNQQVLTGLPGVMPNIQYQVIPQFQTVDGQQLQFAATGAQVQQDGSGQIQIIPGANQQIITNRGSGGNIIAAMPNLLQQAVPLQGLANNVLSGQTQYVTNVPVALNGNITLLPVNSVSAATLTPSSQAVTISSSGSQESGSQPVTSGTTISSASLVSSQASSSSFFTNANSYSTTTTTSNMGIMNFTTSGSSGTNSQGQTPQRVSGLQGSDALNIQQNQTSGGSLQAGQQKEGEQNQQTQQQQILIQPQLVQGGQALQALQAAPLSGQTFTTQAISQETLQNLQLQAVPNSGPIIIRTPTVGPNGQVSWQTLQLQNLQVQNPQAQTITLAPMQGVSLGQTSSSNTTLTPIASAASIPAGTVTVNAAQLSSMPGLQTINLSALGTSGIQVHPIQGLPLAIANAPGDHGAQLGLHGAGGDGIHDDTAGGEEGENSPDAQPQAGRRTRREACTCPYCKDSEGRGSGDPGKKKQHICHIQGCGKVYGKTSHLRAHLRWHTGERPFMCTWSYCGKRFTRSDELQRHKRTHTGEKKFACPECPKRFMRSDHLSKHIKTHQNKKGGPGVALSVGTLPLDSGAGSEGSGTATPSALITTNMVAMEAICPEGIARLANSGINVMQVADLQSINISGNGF
Chain of Signal transducer and activator of transcription 3 (Homo sapiens) (P40763 whole entry, looked up, the tested form may be a part): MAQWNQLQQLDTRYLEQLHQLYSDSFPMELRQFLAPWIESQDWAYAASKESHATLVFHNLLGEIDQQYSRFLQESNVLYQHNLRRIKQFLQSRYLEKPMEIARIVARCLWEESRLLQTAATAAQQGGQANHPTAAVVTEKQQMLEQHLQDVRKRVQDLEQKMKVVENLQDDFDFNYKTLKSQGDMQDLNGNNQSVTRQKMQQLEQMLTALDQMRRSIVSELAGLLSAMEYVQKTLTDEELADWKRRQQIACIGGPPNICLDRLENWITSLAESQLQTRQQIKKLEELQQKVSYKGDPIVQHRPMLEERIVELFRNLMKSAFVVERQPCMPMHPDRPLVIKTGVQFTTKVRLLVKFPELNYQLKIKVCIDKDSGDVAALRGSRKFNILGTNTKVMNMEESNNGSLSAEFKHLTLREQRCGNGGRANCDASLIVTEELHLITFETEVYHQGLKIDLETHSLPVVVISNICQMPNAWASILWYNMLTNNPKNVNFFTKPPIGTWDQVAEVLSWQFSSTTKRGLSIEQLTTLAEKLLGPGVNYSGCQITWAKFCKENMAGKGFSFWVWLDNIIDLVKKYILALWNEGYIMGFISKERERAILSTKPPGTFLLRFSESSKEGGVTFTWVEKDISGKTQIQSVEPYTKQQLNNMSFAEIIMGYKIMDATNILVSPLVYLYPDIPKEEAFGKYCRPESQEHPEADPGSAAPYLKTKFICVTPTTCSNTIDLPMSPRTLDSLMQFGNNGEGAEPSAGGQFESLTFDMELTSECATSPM

Regarding `CCCCCCCCCCCCS(=O)(=O)Cl`, the compound was classed as inactive in [1], in [2], in assay [3], in assay [4], in assay [5] and in assay [6]. Moreover, the outcome in assay [7], in [8], in assay [9], in assay [10], in [11] and in assay [12] was inactive. Also, the compound was called inactive in assay [13], in [14], in [15], in assay [16], in assay [17] and in assay [18]. The outcome in [19] was inactive.
Consider `Cc1cc(CCC(=O)OCCOCCOCCOC(=O)CCc2cc(C)c(O)c(C(C)(C)C)c2)cc(C(C)(C)C)c1O`, for which the call in assay [1], in [20], in [2], in [4], in assay [5] and in assay [6] was inactive. Further, the result in assay [7], in assay [10], in assay [13], in [14], in assay [16] and in [17] was inactive. For the same compound, the compound was classed as inactive in assay [18] and in [19]. The figures for the AC50 in assay [8], in assay [9] and in assay [11] were 26.6 µM (active), 17.7 µM (active) and 24.3 µM (active), respectively.
Consider `CCN(CCC#N)c1ccc(N=Nc2ccc([N+](=O)[O-])cc2)cc1`, for which the compound was classed as inactive in [1], in [2], in [3], in assay [4], in assay [5] and in assay [6]. Further, the compound was called inactive in assay [7], in [8], in assay [9], in assay [11], in assay [12] and in assay [13]. For the same compound, the call in assay [14], in assay [15], in [16], in [17], in assay [18] and in assay [19] was inactive.
As to `OCc1ccc(Cl)cc1Cl`, the compound was called inactive in [1], in [2], in [3], in assay [4], in [5] and in [6]. Also, the result in assay [7], in assay [8], in [9], in [10], in assay [11] and in [12] was inactive. The compound was classed as inactive in [13], in assay [14], in assay [15], in assay [16], in assay [17] and in [18]. The outcome in [19] was inactive.
